From PubChem
Only some compounds are listed: those with a hit (about 19% of all), similar ones and a draw of the others.
TDP1 cell CPT – DT40-hTDP1 cell growth loss with CPT; chicken DT40 Tdp1-/-;hTDP1 cells + 20 nM CPT, ATP luminescence, 48 h; Potency, µM (top dose mostly 46.2 µM), usual class: inhibitors; actives 12% (n = 420,000); AID 686979; also: nearly all actives have a fitted effect of over 55% in size
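Chicken DT40 Tdp1-/- cells stably complemented with human TDP1 were seeded at 400 cells/well in medium containing 20 nM camptothecin, exposed to pin-transferred compounds, and grown at 37 °C for at least 48 hr. Viability was read as ATP luminescence.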
HT1080NT lethal – kills 2HG-producing HT-1080-NT fibrosarcoma cells. HT-1080-NT fibrosarcoma viability, CellTiter-Glo ATP luminescence, 48 h. Potency, µM (titrated, usually from 46.1 µM), usual class: cytotoxic. actives 1.6% (n = 360,000). AID 686970;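 also: NT is the 2HG producing partner of a matched IDH1 knockdown line; nearly all actives have a fitted effect of over 55% in size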
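A 48-hour cytotoxicity screen used HT-1080-NT cells plated 2 hours before compound delivery. ATP-based CellTiter-Glo luminescence measured viability, normalized to DMSO and no-cell controls.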
HT1080 IDH1KD tx – toxicity to HT-1080 IDH1 knockdown cells (counter line). Potency, µM (titrated, usually from 46.1 µM), hits mostly cytotoxic. AID 686971. actives 2% (n = 360,000). HT-1080 IDH1 knockdown viability, ATP luminescence, 48 h
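HT-1080-IDH1KD cells (IDH1 knocked down), 750/well in RPMI with 5% FBS, treated with compound 48 h at 37 degrees C. Viability by CellTiter-Glo luminescence, normalised to DMSO and no-cell wells; concentration-response curves classed.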
DT40 TDP1 no CPT – qHTS for Inhibitors of human tyrosyl-DNA phosphodiesterase 1 (TDP1): qHTS in cells in absence of CPT | AID 686978, 2013 | DT40 Tdp1-/- hTDP1 cells, no CPT, ATP luminescence, 48 h | actives 15% (n = 420,000) | Potency, µM (highest dose often 46.2 µM), most hits filed as inhibitors; also: nearly all actives have a fitted effect of over 55% in size
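Chicken DT40 Tdp1-/- cells complemented with human TDP1, screened without camptothecin (DMSO vehicle only), 400 cells/well. Compounds pin-transferred, cells incubated at 37 °C for at least 48 hr. Growth read as ATP-dependent luminescence (CellTiter-Glo, 30 min at RT).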
IL1B secr inh – inflammasome signaling inhibition, IL-1 beta readout | THP-1 LPS/ATP IL-1B secretion, AlphaLISA, 16 h; active compounds read low | activity change, % at 57.5 µM | actives 4.7% (n = 360,000) | AID 743279; in the data active = activity change below about -50%; inconclusive = mostly about -30% to -49%
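THP-1 cells pretreated 1 hr with compounds (up to 57.5 uM final), then stimulated with LPS (250 ng/mL final) plus ATP (1.25 mM final); secreted IL-1B measured by AlphaLISA after 16 hr, decreased signal indicating inhibition.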
Large screens that a line does not name were inactive. Unless noted, calls follow the shape of the dose curve; as a rule, active = well fitted curve in the direction sought with a large enough effect; inconclusive = small, poorly fitted or top-dose-only effect, or another doubt; inactive = no such curve, though single readings can be large; an effect the other way counts as inactive or inconclusive.

O=C(CCCn1c(=O)[nH]c2ccc(Br)cc2c1=O)N1CCN(c2cccc(Cl)c2)CC1	TDP1 cell CPT 15µM, DT40 TDP1 no CPT 8.2µM (no result: HT1080NT lethal, HT1080 IDH1KD tx, IL1B secr inh)
NC(=O)c1sc2nc3c(c(-c4cccnc4)c2c1N)CCC3	TDP1 cell CPT inconclusive
Clc1ccc(OCc2nnc3n2N=C(c2ccc4c(c2)OCCO4)CS3)c(Cl)c1	TDP1 cell CPT 9.2µM, HT1080NT lethal 10µM, HT1080 IDH1KD tx 8.91µM, DT40 TDP1 no CPT 11.6µM
O=C1CCCc2nn(-c3ccccc3)c(-c3ccncc3)c21	TDP1 cell CPT inconclusive, DT40 TDP1 no CPT 16.4µM
CC(=O)c1c(C)[nH]c(C(=O)NCCc2c[nH]c3ccccc23)c1C	TDP1 cell CPT inconclusive, DT40 TDP1 no CPT inconclusive
CC(Oc1ccc2oc3ccccc3c2c1)C(=O)NC12CC3CC(CC(C3)C1)C2 (centres undefined)	TDP1 cell CPT 16µM, DT40 TDP1 no CPT 29µM
O=C(Cc1cccs1)N(CC1CCCO1)C1(C(=O)NC2CCCC2)CCCCC1 (centres undefined)	TDP1 cell CPT inconclusive, DT40 TDP1 no CPT 16µM
COc1ccc(CC2(CO)CCN(Cc3cnc(-c4ccccc4C)nc3)CC2)cc1	TDP1 cell CPT inconclusive, DT40 TDP1 no CPT 13µM
CN(C)C(=O)c1cc(C(=O)c2ccccc2Br)c[nH]1	none
CCCCCc1cc(=O)oc2c(C(CCN(CC)CC)c3ccc(OC)cc3)c(OC)cc(OC)c12 (centres undefined)	TDP1 cell CPT 15µM, HT1080NT lethal inconclusive, DT40 TDP1 no CPT inconclusive, IL1B secr inh inconclusive
Cc1ccc(OCC(=O)c2cc(C)n(C)c2C)c([N+](=O)[O-])n1	none
COc1cc(Cl)c(C)cc1NC(=O)COc1ccccc1[N+](=O)[O-]	TDP1 cell CPT inconclusive, DT40 TDP1 no CPT inconclusive
CC(=O)c1cccc(NC(=O)C2Cc3c(-c4ccccc4)ccnc3O2)c1 (centres undefined)	TDP1 cell CPT 21µM, DT40 TDP1 no CPT 13µM
Cc1cc(C(=O)N2CCCC(N3CCN(c4ccc(F)cc4)CC3)C2)c(C)o1 (centres undefined)	TDP1 cell CPT 23µM, DT40 TDP1 no CPT 18µM
Cc1ccccc1NC(=O)CCC(=O)N/N=C/c1cc([N+](=O)[O-])ccc1O	TDP1 cell CPT inconclusive, HT1080 IDH1KD tx inconclusive, DT40 TDP1 no CPT 16.4µM
CC1CCN(CC(O)COc2ccc(OCC(O)CN3CCC(C)CC3)cc2)CC1 (centres undefined)	TDP1 cell CPT inconclusive, DT40 TDP1 no CPT inconclusive
O=c1[nH]cnc2scc(-c3ccc(F)cc3)c12	DT40 TDP1 no CPT inconclusive
C=CC(C1=CC(=O)C(OC)=CC1=O)c1ccccc1 (centres undefined)	TDP1 cell CPT 3.66µM, DT40 TDP1 no CPT 2.91µM (no result: HT1080NT lethal, HT1080 IDH1KD tx, IL1B secr inh)
Cc1cc(C)c(NC(=O)C(C)Sc2nc3ccc(N4C(=O)c5ccccc5C4=O)cc3s2)c(C)c1 (centres undefined)	TDP1 cell CPT inconclusive, DT40 TDP1 no CPT 35.5µM
O=C(CCn1nc(-c2ccccc2)c2ccccc2c1=O)NN1CCOCC1	none
O=S(=O)(c1ccc2c(Cl)cccc2c1)N1CCN(c2nc(-c3cccs3)nc3ccccc23)CC1	none (no result: IL1B secr inh)
Cc1ccc(C(=O)NC(=O)OCCn2c(C)cnc2[N+](=O)[O-])cc1	none
CN(C)S(=O)(=O)c1ccc(C(=O)Nc2ccc(S(=O)(=O)NC3=NCCCCC3)cc2)cc1	none
Cc1ccccc1NC(=O)COc1coc(CN2CCCc3ccccc32)cc1=O	TDP1 cell CPT 20.6µM, DT40 TDP1 no CPT 14.6µM
CCOc1ccc2nc(SCC(=O)NCc3ccco3)sc2c1	TDP1 cell CPT inconclusive, DT40 TDP1 no CPT 23µM
COc1cc(NC(=O)c2cccc3c2C(=O)N(Cc2cccnc2)C3)cc(OC)c1OC	TDP1 cell CPT inconclusive, DT40 TDP1 no CPT inconclusive, IL1B secr inh -56
Cc1cc(C)cc(OCC(=O)Nc2nonc2-c2ccc(Br)cc2)c1	TDP1 cell CPT inconclusive (no result: HT1080NT lethal, HT1080 IDH1KD tx, IL1B secr inh)
